# A number with no mark means an inactive call. The rule behind the calls is not given here.
# Target: Pantothenate synthetase (Mycobacterium tuberculosis (strain ATCC 25618 / H37Rv)) (UniProt P9WIL5)
# Assay: Recombinant Mtb pantothenate synthetase (PanC) inhibitors, coupled enzyme, confirmatory (AID 375);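 note: 0% = full reaction with vehicle and 100% = no enzyme background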
# Details: coupled enzyme assay; at 10 µM, active compounds read high
# Sequence of Pantothenate synthetase (Mycobacterium tuberculosis (strain ATCC 25618 / H37Rv)) (P9WIL5 whole entry, looked up): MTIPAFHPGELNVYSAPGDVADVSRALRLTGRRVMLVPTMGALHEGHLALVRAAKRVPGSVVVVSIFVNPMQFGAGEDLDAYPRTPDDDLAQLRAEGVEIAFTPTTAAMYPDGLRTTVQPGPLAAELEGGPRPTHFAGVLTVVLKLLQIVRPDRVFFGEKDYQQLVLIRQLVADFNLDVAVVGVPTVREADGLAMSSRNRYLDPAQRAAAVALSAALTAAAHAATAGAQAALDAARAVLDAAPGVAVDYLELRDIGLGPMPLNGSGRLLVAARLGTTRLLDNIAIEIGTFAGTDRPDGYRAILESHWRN
row,Structure (SMILES),inhibition
1,COc1ccc(NC(=O)C(C)NS(=O)(=O)c2ccc(NC(C)=O)cc2)cc1Cl (stereo unspecified),9%
2,Cc1ccccc1-n1nc(C)c2cc(C(=O)NCc3cccnc3)sc21,0%
3,CCOC(=O)C1CCN(c2c(NC3CCCc4ccccc43)c(=O)c2=O)CC1 (stereo unspecified),2%
4,FC(F)(F)C(F)(F)C(F)(F)c1nnc2ccc(N3CCOCC3)nn12,3%
5,CCCCOc1cc(=O)[nH]c(=O)[nH]1,4%
6,Cc1c(NC(=O)C(C)OC(=O)c2cc3c4ccccc4n(C)c3s2)c(=O)n(-c2ccccc2)n1C (stereo unspecified),0%
7,COCCCn1c2nc3ccccc3nc2c2c(=O)n(-c3ccccc3OC)cnc21,11%
8,Cc1ccccc1NC(=O)c1ccc(NC(=O)c2ccco2)cc1,0%
9,O=C(CSc1nnc(CNC(=O)c2cccs2)o1)NC1CCCC1,0%
10,O=C(COC(=O)CCOc1ccccc1)Nc1ccc(Cl)cn1,0%
11,O=C(CSc1nnnn1C1CCCC1)Nc1cccc(NC(=O)c2ccco2)c1,5%
12,COc1nc2ccc(C)cc2cc1-c1noc(-c2cccnc2)n1,4%
13,CCOC(=O)Cn1nnnc1CN(Cc1ccc(OC)cc1)Cc1cc2cc(C)cc(C)c2[nH]c1=O,3%
14,O=C(Nn1cnnc1)c1cc2c(s1)CCCC2,0%
15,COC(=O)c1ccc(C2C(C#N)=C(N)Oc3cc(C)n(C)c(=O)c32)cc1 (stereo unspecified),0%
16,Cn1nc(CC(=O)Nc2ccc(N3CCN(C(=O)OC(C)(C)C)CC3)cc2)c2ccccc2c1=O,0%

# From PubChem BioAssay
